“And” between values parts separate entries of the source, which are not always exact repeats. Identical values can stand only once. About 2,000 (36%) of roughly 5,500 compounds were called active. Roughly 18% stayed inconclusive and do not appear here. Cut-off read from the data, not from the text of the source: active = normalized growth mostly below about 0.91 (no sharp cut-off); inconclusive = no clear call, values can overlap the other calls; inactive = mostly above about 0.92. The list shows a part of the results.
Assay: chemical genetic growth profiling, strain panel (AID 1159580);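 note: tested at 20 µM; growth read once vehicle control cultures reached saturation at 30 °C; 1 = growth at the plate median or of vehicle wells; lower values mean less growth of the strain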
Conditions: S. cerevisiae deletion strains, growth OD

Measured: normalized growth

CCCCC(CC)CN=C(N)NC(N)=NCCCCCCN=C(N)NC(N)=NCC(CC)CCCC (stereo not drawn)
active: locus YAL021C, strain ccr4, hits give low values 0.063 | locus YAL026C, strain drs2, hits give low values 0.0642 | locus YAL030W, strain snc1, hits give low values 0.0574 | locus YBL061C, strain skt5, hits give low values 0.0589 | locus YBR009C, strain hhf1, hits give low values 0.0622 | locus YBR021W, strain FUR4, hits give low values 0.097 | locus YBR023C, strain chs3, hits give low values 0.064 | locus YBR171W, strain sec66, hits give low values 0.0773 | locus YBR229C, strain ROT2, hits give low values 0.056 | locus YBR231C, strain swc5, hits give low values 0.0612 | locus YBR279W, strain paf1, hits give low values 0.0581 | locus YCL011C, strain gbp2, hits give low values 0.0577 | locus YCL016C, strain dcc1, hits give low values 0.0603 | locus YCL029C, strain bik1, hits give low values 0.0601 | locus YCL069W, strain vba3, hits give low values 0.0617 | locus YCR088W, strain abp1, hits give low values 0.0627 | locus YDL005C, strain med2, hits give low values 0.0747 | locus YDL035C, strain GPR1, hits give low values 0.0524 | locus YDL040C, strain nat1, hits give low values 0.0565 | locus YDL074C, strain BRE1, hits give low values 0.0887 | locus YDL101C, strain DUN1, hits give low values 0.0654 | locus YDL134C, strain PPH21, hits give low values 0.0565 | locus YDL185W, strain tfp1, hits give low values 0.0566 | locus YDL192W, strain arf1, hits give low values 0.0604 | locus YDR001C, strain nth1, hits give low values 0.061 | locus YDR069C, strain doa4, hits give low values 0.0611 | locus YDR101C, strain arx1, hits give low values 0.0576 | locus YDR137W, strain rgp1, hits give low values 0.0839 | locus YDR159W, strain sac3, hits give low values 0.086 | locus YDR162C, strain NBP2, hits give low values 0.0531 | locus YDR195W, strain ref2 0.115 | locus YDR297W, strain sur2, hits give low values 0.0561 | locus YDR318W, strain mcm21, hits give low values 0.0605 | locus YDR334W, strain swr1, hits give low values 0.0645 | locus YDR335W, strain msn5, hits give low values 0.062 | locus YDR388W, hits give low values 0.0558 | locus YDR392W, strain spt3, hits give low values 0.0874 | locus YDR502C, strain sam2, hits give low values 0.0583 | locus YEL003W, strain gim4, hits give low values 0.054 | locus YEL037C, strain rad23, hits give low values 0.0582 | locus YEL061C, strain CIN8 (second series), hits give low values 0.06 | locus YEL061C, strain CIN8, hits give low values 0.0537 | locus YER015W, strain faa2, hits give low values 0.0615 | locus YER016W, strain bim1, hits give low values 0.0587 | locus YER110C, hits give low values 0.0718 | locus YER111C, strain swi4, hits give low values 0.0729 | locus YER155C, strain BEM2 (second series), hits give low values 0.09 | locus YER155C, strain BEM2, hits give low values 0.0673 | locus YER167W, strain BCK2, hits give low values 0.0573 | locus YFR010W, strain ubp6, hits give low values 0.0674 | locus YGL078C, strain dbp3, hits give low values 0.0573 | locus YGL086W, strain mad1, hits give low values 0.0562 | locus YGL167C, strain pmr1, hits give low values 0.071 | locus YGL173C, strain kem1, hits give low values 0.0685 | locus YGL227W, strain vid30, hits give low values 0.0653 | locus YGL240W, strain doc1, hits give low values 0.0743 | locus YGL248W, strain PDE1, hits give low values 0.0546 | locus YGL253W, strain hxk2, hits give low values 0.0547 | locus YGR078C, strain PAC10, hits give low values 0.0524 | locus YGR135W, strain pre9, hits give low values 0.0595 | locus YGR252W, strain gcn5, hits give low values 0.113 | locus YHR013C, strain ard1, hits give low values 0.109 | locus YHR027C, strain rpn1, hits give low values 0.0612 | locus YHR030C, strain SLT2, hits give low values 0.0544 and 0.0908 | locus YHR079C, strain IRE1 (second series), hits give low values 0.0569 | locus YHR079C, strain IRE1, hits give low values 0.106 | locus YHR094C, strain hxt1, hits give low values 0.0581 | locus YHR129C, strain ARP1, hits give low values 0.0586 | locus YHR142W, strain chs7, hits give low values 0.0728 | locus YHR200W, strain rpn10, hits give low values 0.0601 | locus YIL066C, strain RNR3, hits give low values 0.0539 | locus YIL073C, strain SPO22, hits give low values 0.104 | locus YIL125W, strain kgd1, hits give low values 0.0595 | locus YIR030C, strain dcg1, hits give low values 0.0594 | locus YJL092W, strain hpr5, hits give low values 0.0605 | locus YJL095W, strain BCK1 (second series), hits give low values 0.0569 | locus YJL095W, strain BCK1, hits give low values 0.0657 and 0.0991 | locus YJL115W, strain asf1, hits give low values 0.0737 | locus YJL129C, strain trk1, hits give low values 0.0818 | locus YJL134W, strain LCB3, hits give low values 0.0522 | locus YJL154C, strain vps35, hits give low values 0.0612 | locus YJL164C, strain tpk1, hits give low values 0.06 | locus YJL166W, strain qcr8, hits give low values 0.0603 | locus YJL168C, strain set2, hits give low values 0.0617 | locus YJL187C, strain SWE1 (second series), hits give low values 0.0584 | locus YJR043C, strain POL32, hits give low values 0.0684 | locus YJR066W, strain TOR1, hits give low values -0.00183 | locus YJR075W, strain HOC1, hits give low values 0.0661
